The results in this text go back to publication PMC6919601, “Identification of Plasmodium dipeptidyl aminopeptidase allosteric inhibitors by high throughput screening” (PLoS ONE, 2019).

Out of some 110,000 compounds screened, about 230 (0.21%) showed an effect of 50% or more. For the sample, strong results were picked, then their nearest neighbours and some compounds at random.
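Also: 30 min substrate incubation versus DMSO and 10 µM JCP410 controls.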

Sequence of DPAP1 (Q8IIJ9 whole entry, looked up): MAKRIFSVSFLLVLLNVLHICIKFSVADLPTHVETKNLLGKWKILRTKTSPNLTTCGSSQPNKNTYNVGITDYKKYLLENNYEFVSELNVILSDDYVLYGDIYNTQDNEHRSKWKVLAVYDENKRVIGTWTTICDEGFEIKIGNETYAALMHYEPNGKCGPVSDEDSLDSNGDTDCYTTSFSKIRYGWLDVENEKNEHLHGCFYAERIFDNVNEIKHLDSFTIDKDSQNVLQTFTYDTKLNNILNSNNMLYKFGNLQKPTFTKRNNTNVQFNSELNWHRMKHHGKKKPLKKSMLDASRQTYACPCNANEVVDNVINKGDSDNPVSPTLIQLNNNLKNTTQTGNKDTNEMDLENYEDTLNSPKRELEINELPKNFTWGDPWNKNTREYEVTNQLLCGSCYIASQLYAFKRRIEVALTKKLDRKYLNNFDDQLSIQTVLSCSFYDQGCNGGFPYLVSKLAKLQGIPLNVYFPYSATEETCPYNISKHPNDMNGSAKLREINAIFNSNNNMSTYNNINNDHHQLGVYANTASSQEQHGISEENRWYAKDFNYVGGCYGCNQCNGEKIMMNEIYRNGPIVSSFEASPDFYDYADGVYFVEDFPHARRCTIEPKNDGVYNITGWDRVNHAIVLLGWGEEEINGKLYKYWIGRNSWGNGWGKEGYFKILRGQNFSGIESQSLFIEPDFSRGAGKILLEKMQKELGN

The assay addresses DPAP1 (Plasmodium falciparum, UniProt Q8IIJ9). Nature of the assay: primary screen, percent inhibition; read by cleavage of a fluorogenic dipeptide substrate; higher = more effect of the substance. Details: species or system P. falciparum D10 trophozoite lysates; single well.
Regarding `O=C(/C=C/c1ccco1)N(Cc1cccc(F)c1)C1CCS(=O)(=O)C1` (stereo not shown), the “% Inhibition @ 10 uM” value is -1.35%. Under `CC1CCCCC1NC(=O)c1cnn2c(C(F)(F)F)cc(-c3cccs3)nc12` (stereo not shown) stands 4.36%. Then `Cc1cc2nc(O)c(O)nc2cc1S(=O)(=O)N1CCN(CCOc2ccc(Cl)cc2)CC1`, with 52.3%; and `Cc1ccc2c(c1Br)C1(C(=O)N2)C(C#N)=C(N)Oc2cc(N)ccc21` (stereo not shown), with 5.35%. Then `Cc1ccc(C)c(-c2csc(NC(=O)CSc3ccccc3)c2C(N)=O)c1`, with 1.02%; and `C(=C\c1ccccc1)/CN1CCN(CCc2ccccc2)CC1`, with 1.74%; and `N#Cc1c(C(F)(F)F)cc(-c2ccccc2)nc1SCc1nc(N)nc(N2CCOCC2)n1`, with 5.18%. Take `O=C(c1nc2ccccc2s1)c1conc1C(=O)c1cccs1`: the “% Inhibition @ 10 uM” value came out at 4.03%. Consider `Cc1cccc(Oc2nc3c(C)cccn3c(=O)c2/C=C(\C#N)C(=O)NCC2CCCO2)c1` (stereo not shown), for which the “% Inhibition @ 10 uM” value stood at -9.06%. Then `CCc1c(C#N)c(S)nc(C)c1C(=O)Nc1ccccc1`, with 55%. Under `COc1cc(C2c3c(-c4ccccc4O)n[nH]c3C(=O)N2Cc2ccco2)ccc1O` (stereo not shown) stands -3.12%; under `Sc1nc(-c2ccc3c(c2)OCO3)cn1-c1cccc(Cl)c1`, 19.5%; under `Cc1nsc2ccc3ccccc3c12`, 3.36%.

As for `CCN1C(=O)C(=CNc2ccc3c(c2)-c2ccccc2C3)C(=O)N(CC)C1=O`, the “% Inhibition @ 10 uM” value is on record as -0.996%. In the case of `CC(=O)N1CCN(C2CCc3ccccc3C2)CC1` (stereo not shown), the “% Inhibition @ 10 uM” value is given as 0.217%.

As for `O=C1NC(=O)/C(=C/c2ccc(-c3ccc(O)c(C(=O)O)c3)o2)S1`, the “% Inhibition @ 10 uM” value is recorded as 64.8%.

With `O=C(NCc1ccc2c(c1)OCO2)c1noc2c1COc1ccccc1-2`, the “% Inhibition @ 10 uM” value stood at 73.5%. In the case of `O=C(CSC1CC(=O)N(c2cccc(Cl)c2)C1=O)Nc1ccc(F)cc1` (stereo not shown), the “% Inhibition @ 10 uM” value was 2.13%.

In the case of `COc1ccc(-c2cc(C(F)(F)F)nc(SCC(=O)N3CCOCC3)n2)cc1`, the “% Inhibition @ 10 uM” value was -8.55%. Then `CCCCN(C)C(=O)CCNC(=O)Cn1ccc2ccccc2c1=O`, with 7.85%; and `COc1ccc(C2=N/C(=C\C=C\c3ccccc3)C(=O)O2)cc1`, with 7.01%; and `COc1ccc2cc3cc(C(=O)NCCN4CCc5ccccc5C4)sc3nc2c1`, with 4.61%. Then `N#Cc1c(-c2ccccc2)cc(C(F)(F)F)nc1S`, with 76.9%. Under `Cc1cccc(Oc2nc3ccccn3c(=O)c2/C=C(\C#N)c2nc3ccccc3[nH]2)c1` stands 6.78%; under `COc1cc(C2CC(=O)N3CN(C)CSC3=C2C#N)cc(OC)c1OC` (stereo not shown), 3.77%; under `CCc1cc2c(=O)n(-c3ccc(Cl)cc3)c(=S)[nH]c2s1`, 21.1%.

Take `Cc1ccc(-c2nc3cnn(-c4ccccc4)c(O)c-3n2)cc1`: the “% Inhibition @ 10 uM” value is recorded as 2%. Under `CCOc1ccc(CC(=O)Nc2sc3c(c2C(N)=O)CCCC3)cc1OCC` stands -13.5%; under `CCOC(=O)C1=C(O)/C(=C\c2cc(C)n(-c3ccccc3C(F)(F)F)c2C)N=C1C`, 52.7%. Then `CCCCn1c2ccccc2c2nnc(S)nc21`, with 36.5%; and `Cc1ccc(C2C(C#N)=C(N)SC(N)=C2C#N)c(C)c1`, with 27.4%; and `COc1ccc(Br)cc1C1CC(=O)N2CN(Cc3ccccc3)CSC2=C1C#N` (stereo not shown), with 60.8%. Then `O=C(NCCc1ccccc1)c1noc2c1CCc1ccccc1-2`, with -7.85%. With `CCSc1cc(C)nc2ncnn12`, the “% Inhibition @ 10 uM” value was 7.56%. As for `Cc1cc2c(c(S)n1)C(=O)O/C2=C\c1c[nH]nc1-c1cccs1`, the “% Inhibition @ 10 uM” value is 43.6%. Regarding `Cc1cc(C(F)(F)F)c(C#N)c(S)n1`, the “% Inhibition @ 10 uM” value came out at 82.2%. Take `O=C(NCc1ccc(F)cc1)c1noc2c1COc1ccccc1-2`: the “% Inhibition @ 10 uM” value stood at 69.7%.
